Bioassay records (PubChem BioAssay)
Hits are enriched below; roughly 8.9% of the tested compounds scored in any of these assays.
KB-3-1 tox – KB-3-1 parental cell cytotoxicity. Potency, µM (highest dose often 46.1 µM), usual class: cytotoxic. KB-3-1 viability, CellTiter-Glo ATP luminescence, 72 h. hit rate 1.4% among 400,000; also: potency is read from the fitted curve at half-maximal effect; % is scaled to controls: 0 for no effect and ±100 for the full control effect; nearly all actives have a fitted effect of over 60% in size
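Cells are dispensed, compounds pinned in, plates held at 37 °C for 72 h, then CellTiter-Glo is added and luminescence read after 10 minutes. Cell line: parental KB-3-1 in phenol-red-free DMEM, 10% FBS.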
KB-V1 MDR tox – kills drug-selected multidrug resistant KB-V1 cells. Potency, µM (top dose mostly 46.1 µM), actives largely listed as cytotoxic. AID 1347076. hit rate 3.4% among 400,000. KB-V1 MDR cells viability, CellTiter-Glo, 72 h; also: potency is read from the fitted curve at half-maximal effect; % is scaled to controls: 0 for no effect and ±100 for the full control effect; nearly all actives have a fitted effect of over 60% in size
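Compound-treated KB-V1 multidrug-resistant cells, 72 h, 37 degrees C; viability by CellTiter-Glo. Fitted qHTS curves give the values.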
DRD3 antagonist – antagonists of human D3 dopamine receptor. P35462. D3R cells, DiscoveRx beta-arrestin luminescence, antagonist mode; hits give low values. max response, negative = inhibition, %. hit rate 2.5% among 360,000. AID 652054; in the data active = max response below about -50%; inconclusive = no clear call, values can overlap the other calls; also: % is scaled to controls: 0 for no effect and ±100 for the full control effect
Target sequence (P35462 whole entry, looked up): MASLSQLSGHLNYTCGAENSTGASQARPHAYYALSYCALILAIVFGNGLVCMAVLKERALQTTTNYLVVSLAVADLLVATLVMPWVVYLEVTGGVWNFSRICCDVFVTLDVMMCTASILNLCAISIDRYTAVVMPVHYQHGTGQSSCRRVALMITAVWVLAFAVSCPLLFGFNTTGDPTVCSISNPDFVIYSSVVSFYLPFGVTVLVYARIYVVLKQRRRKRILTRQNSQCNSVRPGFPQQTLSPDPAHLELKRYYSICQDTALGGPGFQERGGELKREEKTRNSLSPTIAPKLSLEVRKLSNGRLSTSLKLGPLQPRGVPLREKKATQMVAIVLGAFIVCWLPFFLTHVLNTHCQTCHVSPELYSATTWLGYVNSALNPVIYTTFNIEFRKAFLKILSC
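Cells expressing the human receptor were seeded at 1500 cells/well, incubated overnight at 37 degrees C in 5% CO2, then exposed to library compounds with dopamine controls for 90 minutes at 37 degrees C before luminescent detection.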
DRD3 agonist – D3 dopamine receptor (human) agonism | hit rate 0.58% among 410,000 | D3R DiscoveRx beta-arrestin cells, luminescence, 90 min | max activation, % | P35462 | AID 652048; in the data active = max activation above about 30%; also: 0% is about no effect
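Agonist-mode cell screen: cells plated at 1500/well and incubated overnight at 37 °C, then exposed to library compounds for 90 min at 37 °C. Detection reagent was added for 30–60 min at room temperature, and luminescence was read.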
MCF10A rerep – induces DNA re-replication in MCF 10a normal breast cells; AID 624296; Potency, µM (highest dose often 46.1 µM), for inactives: top-dose activity, positive = re-replication, hits mostly activators; hit rate 2.9% among 350,000; MCF 10A DNA re-replication, Hoechst nuclear intensity, 48 h; also: potency is read from the fitted curve at half-maximal effect; % of control where 0% means no effect; nearly all actives have a fitted effect of over 50% in size
SW480 rerep – DNA re-replication induction in SW480 cells; AID 624297; hit rate 1.8% among 340,000; Potency, µM (titrated, usually from 46.1 µM), for the others: top-dose re-replication activation, hits mostly activators; SW480 DNA re-replication, Hoechst DNA content imaging, 48 h; also: potency is read from the fitted curve at half-maximal effect; % of control where 0% means no effect; nearly all actives have a fitted effect of over 55% in size
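DNA re-replication was detected as more nuclei of elevated Hoechst intensity after 48 hr exposure to compound (23 nL pinned per well of 250 cells).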
Numbers without * were called inactive; i = inactive; ? = inconclusive; · = not tested or not shown. Unless noted, calls follow the shape of the dose curve; as a rule, active = well fitted curve in the direction sought with a large enough effect; inconclusive = small, poorly fitted or top-dose-only effect, or another doubt; inactive = no such curve, though single readings can be large; an effect the other way counts as inactive or inconclusive.

SMILES	KB-3-1 tox	KB-V1 MDR tox	DRD3 antagonist	DRD3 agonist	MCF10A rerep	SW480 rerep
CC(=O)Oc1ccc(Cl)cc1CN(C(C)=O)C1CCCCC1	i	i	-16	-10	?	-6%
COc1ccc(C)cc1NC(=O)Nc1cnccn1	i	i	3	-3	7%	-10%
O=C(NCc1ncc(C(F)(F)F)cc1Cl)Nc1ccccc1	i	i	-4	6	-4%	-8%
COc1ccc(-c2nc3ccccc3c(=O)n2NC(=O)Cc2ccccc2)cc1	i	15µM*	9	5	2%	-8%
COc1ccc(NC(=O)C(c2ccccn2)N(C(C)=O)c2ccc(C)cc2)cc1 (configuration not stated)	i	18µM*	-28	-7	2%	-160%
Cc1cnc(CN(C)C(=O)c2ccc3oc(Cc4ccccc4)nc3c2)[nH]1	i	?	-14	-6	14%	-5%
CCCc1cc(=O)oc2c3c(ccc12)OCN(Cc1ccccc1OC)C3	i	?	·	-3	·	·
CCN1CCN(c2ccc(S(=O)(=O)N3CCOCC3)cc2NC(=O)c2cc(Cl)nc3ccccc23)CC1	i	?	11	3	3%	0%
COc1cc(/C=C2\SC(=S)N(CCC(=O)Nc3ccccc3)C2=O)cc(OC)c1OC	i	i	11	1	18µM*	-56%
Cc1ccc2oc(-c3ccc(Cl)c(NC(=O)c4ccc(-c5ccccc5[N+](=O)[O-])o4)c3)nc2c1	i	i	·	3	·	·
CC(=O)c1ccc(N2CCN(C(=O)c3cc(S(=O)(=O)N4CCCCCC4)cn3C)CC2)cc1	i	?	·	4	·	·
CC(=O)c1ccc(Sc2nnnn2-c2ccccc2)c([N+](=O)[O-])c1	?	?	9	1	?	?
O=C(COc1ccccc1)NCC(c1ccc(Cl)cc1)N1CCCCC1 (configuration not stated)	i	i	·	-19	·	·
CCN1CCN(c2cc(-c3ccccc3)nc3cc(-c4cccc(F)c4)nn23)CC1	?	?	?	-14	10µM*	?
CN(C)CCCNC(=O)C[C@H]1C[C@H](C(=O)N2CCOCC2)[C@@]2(C)c3[nH]c4cc(-c5ccco5)ccc4c3CCN2C1=O	i	i	-9	9	14%	-8%
COC(=O)C[C@H]1c2ccccc2S(=O)(=O)N1c1ccc(N(C)C)cc1	i	?	·	·	·	·
CCCCNc1c(-c2cccnc2)nc2nc(C)cc(C)n12	i	?	14	7	·	·
Cc1ncoc1C(=O)Nc1ccc(Oc2ccccc2)cc1	i	18µM*	33	-1	3%	-12%
O=C(OCCOc1ccccc1)c1cccc(S(=O)(=O)N2CCOCC2)c1	i	18µM*	0	-6	-1%	-2%
CCc1cc(=O)oc2cc3oc(C)c(C)c3cc12	i	?	49	-1	11%	0%
CCc1nn(CC(=O)NCCCN2CCN(C)CC2)c(=O)c2cc3sccc3n12	i	i	-7	-12	15%	-3%
COc1ccc(/C=C/C(=O)c2c(O)cc(C)oc2=O)c(OC)c1	?	?	0	-14	?	?
COc1cc(-c2nnc(Sc3ccc(C(F)(F)F)cc3[N+](=O)[O-])o2)cc(OC)c1OC	i	i	3	9	18µM*	?
CCCCn1c(SCC(=O)NC(C)CC)nc2ccc(N3CCOCC3)cc2c1=O (configuration not stated)	i	3.3µM*	-7	-2	0%	-9%
O=[N+]([O-])c1cc(/C=N/NC(=S)Nc2ccccc2Cl)ccc1Cl	18µM*	?	?	4	?	5%
SMILES	KB-3-1 tox	KB-V1 MDR tox	DRD3 antagonist	DRD3 agonist	MCF10A rerep	SW480 rerep
COc1cccc(C(=O)Nc2sc3c(c2C#N)CCN(C(C)=O)C3)c1	5.2µM*	?	-25	-4	4.6µM*	4.6µM*
COc1ccccc1NC(=O)Cn1cc(S(=O)(=O)Cc2ccccc2)c2ccccc21	i	i	·	8	·	·
Cc1oc(-c2cccs2)nc1CN1CCN(CCC(C)C)C(CCO)C1 (configuration not stated)	i	i	-14	-9	23µM*	?
CCN(CC)S(=O)(=O)c1ccc(C)c(NC(=S)Nc2cccc(S(=O)(=O)N3CCCCCC3)c2)c1	?	?	-9	0	14%	0%
CCOc1ccc(C(=O)c2cn(CC(=O)Nc3ccc(F)cc3)c3cc4c(cc3c2=O)OCO4)cc1	?	i	·	-11	·	·
CCc1cccc(NC(=O)CCS(=O)(=O)c2cc3c4c(c2)CCN4C(=O)CC3)c1	i	i	·	1	·	·
O=C(/C=C/Sc1ccccc1)c1ccccc1	i	i	-28	-28	5.2µM*	21µM*
Cc1cccc(C)c1OCc1cc(C(=O)N2CCC(c3ccncc3)CC2)no1	i	i	13	1	11%	?
Cc1ccc(S(=O)(=O)N2CCCCC2CCNC(=O)C(=O)NCc2ccccc2C)cc1 (configuration not stated)	?	9.2µM*	-3	13	?	21µM*
COc1cc(/C=C2/SC(=O)NC2=O)ccc1OCc1ccccc1	i	i	3	6	26µM*	17%
COc1ccccc1OCC(=O)NNC(=O)Nc1ccc(Cl)cc1	18µM*	10µM*	-12	-5	23µM*	18µM*
COc1ccccc1N=Cc1nc(-c2ccccc2)oc1OC(C)=O	i	i	-56*	1	1%	2%
COC(=O)C1=C(C)N(CCCC(=O)O)C(=O)NC1c1ccccc1OS(=O)(=O)c1ccccc1[N+](=O)[O-] (configuration not stated)	i	i	-9	9	-9%	-10%
O=S(=O)(Nc1nc2ccccc2nc1Nc1cccc(S(=O)(=O)N2CCCCC2)c1)c1ccccc1	15µM*	7.3µM*	19	7	?	14%
N#CCSc1ncnc2sc3c(c12)CCC3	i	i	13	-4	-2%	0%
CC(=O)c1c(C)cc(C)c(CSc2nc(C)cc(=O)[nH]2)c1C	i	?	452	69*	18%	2%
CCOc1ccc(CNC(=O)C2=Cc3cc(Br)ccc3OC2)cc1OC	i	i	·	6	·	·
Cc1ccc(-c2cc3nc(-c4ccccc4)cc(N4CCOCC4)n3n2)cc1	i	i	-1	3	16µM*	?
CC1CCCN(CCCNC(=O)c2ccc3c(c2)N(Cc2ccc(F)cc2)C(=O)c2ccccc2S3=O)C1 (configuration not stated)	i	i	-82*	-20	2%	21µM*
CC(C)CNC(=S)NC1CC2CCCC(C1)N2C1CCCCC1 (configuration not stated)	i	i	?	-19	-7%	0%
